Sampled rows, rich in hits. Any-hit rate of the full collection: about 2.6%.
CCT chaperon mod = High-Throughput Screening for Modulators of Cytosolic Chaperonin Activity. purified chaperonin ATPase assay, HTRF ADP detection, 30 min. AID 651819, 2012. activity change, % (no concentration beside the values), hits read low. 0.3% of 360,000 active; in the data active = activity change below about -30%; note: % is set by controls: 0 for no effect and ±100 for the full control effect
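Enzyme 40 or 20 nM (batch-dependent) in Tris pH 7.4/KCl/MgCl2/DTT; cpd 76 uM single point; ATP 10 uM; 30 min 37 °C; Transcreener ADP HTRF detection, 30 min RT; ratio 665/615.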
AT treatment = qHTS Assay for Identifying a Potential Treatment of Ataxia-Telangiectasia | F2112 A-T fibroblasts, KAP-1 phosphorylation AlphaLISA; neocarzinostatin DNA damage 30 min before lysis | Potency, µM (titrated, usually from 57.5 µM), for inactives: top-dose activation, usual class: activators | 0.19% of 320,000 active | AID 485349, 2010; note: potency is the fitted concentration of half-maximal effect; % of control where 0% means no effect; nearly all actives have a fitted effect of over 45% in size
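ATM-like activity read as KAP-1 phosphorylation via AlphaLISA donor/acceptor antibody pairs after lysis and 6 hr at 25C. Cells were ATM-null patient fibroblasts (F2112, hTERT), dosed 60 min, then exposed to the DSB inducer NCS for 30 min.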
TCR activator = Activators of T cell receptors: qHTS campaign. Potency, µM (top dose mostly 9.22 µM), for the others: at the top dose activation of IL-2 secretion, actives largely listed as activators. primary human leukocytes, anti-CD3, IL-2 HTRF, 48 h. 330,000 tested, under 10 active; note: % of control where 0% means no effect
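48 hr co-incubation of compounds, a-CD3 beads and primary human leukocytes; IL-2 quantified homogeneously by HTRF with anti-IL-2 K and d2 conjugates.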
Nrf2 inh = Nrf2 qHTS screen for inhibitors. A549 ARE-Fluc reporter, luciferase luminescence, 18-24 h. Potency, µM (series often up to 46 µM), without a hit: at the highest dose activity change, negative = inhibition, actives largely listed as inhibitors. 2.1% of 360,000 active; note: potency is the fitted concentration of half-maximal effect; % is set by controls: 0 for no effect and ±100 for the full control effect; nearly all actives have a fitted effect of over 60% in size
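Two sequential reads on A549 ARE_Fluc cells exposed to compound for 18-24 h: a CellTiter-Fluor fluorescence read for viability, then a luciferase luminescence read for Nrf2/ARE activity.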
Nrf2 activator = qHTS of Nrf2 Activators | AREc32 ARE-luciferase reporter (MCF7-derived line), luminescence, 24 h | Potency, µM (top dose mostly 46.1 µM), without a hit: top-dose activation, actives largely listed as activators | 0.31% of 410,000 active | AID 624171, 2012; note: potency is the fitted concentration of half-maximal effect; % of control where 0% means no effect; nearly all actives have a fitted effect of over 65% in size
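For detection, Steady-Glo was added and plates sat 30 min at RT; before that, AREc32_Fluc cells grown overnight in OPTI-MEM/5% FBS had been treated with 23 nL compound for 24 hr at 37 deg C.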
A549 tox = Nrf2 qHTS screen for inhibitors: counterscreen for cytotoxicity; 0.16% of 390,000 active; Potency, µM (titrated, usually from 46 µM), for inactives: at the highest dose activity change, negative = cytotoxicity, usual class: inhibitors; A549 ARE-Fluc cells, CellTiter-Fluor viability, 18-24 h; note: potency is the fitted concentration of half-maximal effect; % is set by controls: 0 for no effect and ±100 for the full control effect
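Cytotoxicity counterscreen: CellTiter-Fluor fluorescence was measured in A549 ARE_Fluc cells after 18-24 h of compound exposure in a concentration series. The subsequent BugLite luminescent read reports ARE-luciferase activity.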
* = called active by the depositor; u = inconclusive; x = no result shown; [ ] = dose if it differs, or a comment. Unless noted, calls come from the whole dose curve; as a rule, active = well fitted curve in the direction sought with a large enough effect; inconclusive = small, poorly fitted or top-dose-only effect, or another doubt; inactive = no such curve, though single readings can be large; an effect the other way counts as inactive or inconclusive.

SMILES | CCT chaperon mod | AT treatment | TCR activator | Nrf2 inh | Nrf2 activator | A549 tox
CCc1ccc(-n2c(=O)c3c4c(sc3n(CC(=O)N3CCC(C)CC3)c2=O)CCC4)cc1 | x | x | x | -9.8% | -0.8% | -4.4%
CC(=O)Oc1cc2cccc(OC(C)=O)c(=O)c2c(OC(C)=O)c1OC(C)=O | -1.5 | -3.1% | 6.5% | -25.3% | -0.7% | u
CCOC(=O)c1cc(OC(=O)c2cccc([N+](=O)[O-])c2)n(-c2ccccc2)n1 | -34.9* | -4.9% | 2.1% | -13.4% | -1.1% | 4.6%
CCCC(=O)Nc1ccc2c(c1)nc(CN1CCN(C(=O)OCC)CC1)n2C | 0.7 | -8.8% | -2.8% | -13.6% | 0.0% | 2.8%
CCOc1ccc(NC(=O)C2CCCN(c3nn4cc(-c5ccc(OC)cc5)nc4s3)C2)cc1 (stereo not given) | x | x | x | 7.31µM* | -0.7% | -0.6%
CC(C)(C)c1ccc(C(=O)Nc2ccc(NC(=O)c3ccc(Cl)c(Cl)c3)cc2)cc1 | x | x | x | 11.7% | 0.2% | 0.0%
CCN(CC)CCNCC1C(=O)O[C@@H]2C[C@@]3(C)CCC[C@H](C)C3=C[C@H]12 (stereo not given in full) | -3.7 | 4.4% | -0.8% | -11.2% | 11.2µM* | 0.9%
CCC(=O)N1CCc2cc(S(=O)(=O)CCC(=O)NC3CCCCC3)ccc21 | -75.1* | -18.7% | -3.6% | 8.2% | -0.1% | -1.9%
O=C1CCc2cc(S(=O)(=O)Nc3cccc(Br)c3)ccc2N1 | x | x | x | u | x | -1.9%
Cc1ccc(C(NC(=O)Cc2cccs2)C(=O)Nc2ccc(C(C)C)cc2)cc1 (stereo not given) | x | x | x | 6.5%[9.27 µM] | 0.1% | 14.8%
CN1CCN(S(=O)(=O)c2ccc3ccccc3c2)CC1 | 0.3 | 0.4% | 0.2% | 0.2% | -0.7% | 2.5%
CCCc1nc2ccc(Cl)cn2c1Cc1ccccc1OC | 0.9 | x | x | x | 1.5% | x
Cc1c(NC(=O)/C(C#N)=C/c2ccc(-c3ccc(Cl)cc3)o2)c(=O)n(-c2ccccc2)n1C | 0.1 | -6.7% | -10.7%[46.1 µM] | u | 10.2% | 23.1µM*
Cc1ccc(OCC(=O)NNc2c3ccccc3nc3ccccc23)cc1 | -0.4 | -12.2% | 0.5%[46.1 µM] | 18.4µM* | 0.0%[9.22 µM] | u
c1ccc(Cn2ncc3c(NCc4ccco4)ncnc32)cc1 | 1.4 | 16.0% | -0.9% | u | 3.98µM* | -1.4%
COc1ccc(CC(N)c2csc(Nc3cc(Oc4ccccc4)ncn3)n2)cc1 (stereo not given) | -35.8* | x | x | x | -2.8% | x
CNC(=S)N(CCc1c(C)[nH]c2ccc(Cl)cc12)Cc1cccnc1 | -0.1 | 0.891µM* | -0.9% | u | -1.3% | -13.5%
CCOc1ccc(N(CC(=O)Nc2cccc(F)c2)S(=O)(=O)c2c(C)noc2C)cc1 | -2.1 | -6.4% | 1.8% | 13µM* | -1.2% | -16.5%
COC(=O)c1ccc2nc(-c3ccco3)c(Cc3ccc(C)cc3)n2c1 | -4.7 | x | x | x | 11.2µM* | x
CCN(CC)CCNc1ccc(CO)c2sc3ccccc3c(=O)c12 | -0.4 | -12.3% | -4.5% | 6.51µM* | -0.2% | 16.4µM*
Cc1ccc(S(=O)(=O)N2[C@@H](c3ccccc3)C(C(=O)O)=CC[C@H]2c2ccc3c(c2)OCO3)cc1 | -0.1 | 4.6% | -6.6% | -15.9% | 0.0% | -10.2%
O=C(Nc1cccnc1)c1cnn2c(C(F)F)cc(C3CC3)nc12 | -1.5 | x | -9.5% | x | 2.3% | -2.2%
CCC(=O)N1CCc2cc(S(=O)(=O)CCC(=O)NCc3ccc(C)cc3)ccc21 | -3.0 | -5.4% | 6.5% | 0.0% | 0.2% | 0.0%
COc1ccc(NC(=O)c2cccs2)cn1 | 1.5 | 0.7% | -3.7% | u | 3.5% | 0.5%
Cc1ccsc1C(=O)N(c1nc2ccccc2s1)c1c(C)cccc1C | 1.5 | 4.5% | 4.7% | 18.4µM* | -0.3% | -7.3%
SMILES | CCT chaperon mod | AT treatment | TCR activator | Nrf2 inh | Nrf2 activator | A549 tox
O=C(OCn1ncc(Cl)c(Cl)c1=O)c1ccccc1Cl | -4.4 | 5.3% | 4.9% | 23.1µM* | u | x
COc1ccc(-c2[nH]c(-c3cc(OC)c4c(c3)OCO4)nc2-c2ccccc2)cc1 | -0.1 | -2.5% | 3.8%[46.1 µM] | 23.1µM* | 2.1% | u
O=C(Nc1ccccc1C(=O)Nc1nnc(C(F)(F)F)s1)c1ccccc1 | 0.3 | u | 2.1% | u | 0.3% | 13µM*
O=C(N/N=C/c1ccco1)C1CC1c1ccccc1 (stereo not given) | -6.7 | 10.9% | -1.9%[46.1 µM] | -25.4% | 23.9% | -1.5%
CC(=O)N1CCc2cc(S(=O)(=O)NC(CC(C)C)C(=O)Nc3cc(C)cc(C)c3)ccc21 (stereo not given) | x | x | x | u | 0.1% | 6.8%
Cc1c(C(=O)Nc2ccc(F)cc2)nnn1-c1cccc(C(F)(F)F)c1 | 0.5 | 4.4% | -5.1% | 20.6µM* | 2.9% | -15.0%
Cn1c(SCC(=O)N/N=C/C=C\c2ccco2)nc2ccccc21 | 0.4 | 7.6% | -0.6% | -9.2% | u | -2.0%
CC(C)CCNC(=O)CN1C(=O)COc2ccc(S(=O)(=O)N3CCOCC3)cc21 | x | x | x | 7.7% | -0.6% | -7.0%
CCC(=O)N1CCc2cc(Br)cc(S(=O)(=O)CCC(=O)N3CCN(c4cccc(C)c4)C(C)C3)c21 (stereo not given) | x | x | x | 4.7%[9.27 µM] | 7.1% | u
Clc1ccc2oc(-c3ccccc3)cc(=NCCCN3CCOCC3)c2c1 | -4.2 | -0.2% | -2.1% | 24.5% | 12.6µM* | 7.7%
O=C(CSc1nc2ccccc2n1Cc1ccccc1)N/N=C/c1ccco1 | -1.0 | -5.4% | -4.3% | 8.2µM* | u | -18.1%
CSCCC(NS(=O)(=O)c1ccc2c(c1)oc(=O)n2C)C(=O)N1CCN(c2cc(C)ccc2C)CC1 (stereo not given) | x | x | x | x | -0.3% | -4.6%
Cc1nc2ccc(S(=O)(=O)Nc3cc(-c4nc5cccnc5s4)ccc3C)cc2s1 | -18.7 | 6.0% | 4.1% | 19.3% | 0.9% | -11.3%
CCCCCCC1(C)NC(c2ccc3c(c2)OCO3)=CC(c2cc(Br)ccc2O)N1 (stereo not given) | x | x | x | 12.6% | x | -4.3%
O=C1CC(N2CCN(C/C=C/c3ccccc3)CC2)C(=O)N1CCc1ccccc1 (stereo not given) | 2.3 | -5.4% | -1.0% | 9.2µM* | 4.9% | 0.6%
O=C(NCC1CCCO1)NC1(C(F)(F)F)Oc2ccccc2O1 (stereo not given) | 0.4 | -3.1% | 1.3% | u | 15.8µM* | u
C=CCNC(=S)N1CCN(c2cccc(C(F)(F)F)c2)CC1 | -2.3 | 13.0% | -5.3% | u | -0.4%[9.22 µM] | -4.4%
COCCn1c(C)cc(O)c(C(c2ccc(OC)cc2)N2CCN(c3ccccc3)CC2)c1=O (stereo not given) | x | x | x | x | 2.5% | -9.2%
Cc1cccc(NC(=O)Cn2c(=O)c3cccn3c3ccccc32)c1C | x | x | x | 23.1µM* | -0.8% | -16.9%
COc1ccc(S(=O)(=O)N(CC(=O)NCCSc2ccccc2)c2ccc(C)cc2)cc1 | x | x | x | -6.5% | -1.0% | 2.2%
